A short description of assay [1]: qHTS assay to identify small molecule agonists of H2AX (AID 1224845; active = well fitted activation curve with a large enough effect in the signal ratio in the repeat runs, not every such curve was filed as active; the % refers to the signal ratio). In a few lines:
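Phospho-H2AX Ser139 measured by HTRF (ex 320 nm; em 665 and 620 nm) after 24 hr antibody incubation. Compounds, 15 concentrations, 0.76% DMSO, were applied to CHO-K1 cells for 3hr at 37C before lysis.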

Assay [2] in a line: qHTS assay to identify small molecule agonists of the hypoxia (HIF-1) signaling pathway (AID 1224846; active = well fitted activation curve with a large enough effect in the signal ratio in the repeat runs, not every such curve was filed as active; the % refers to the signal ratio). A digest of the protocol:
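Steps: seed ME-180 HRE-bla cells (2,000/well, 0.5% dialyzed FBS); incubate 5 hrs at 37C; pin-transfer compounds or DMSO; incubate 17 hrs; add LiveBLAzer B/G substrate CCF4-AM; measure reporter activation by FRET.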
(Quantitative high-throughput screening tests each substance at several concentrations.)

The nature of assay [3]: qHTS assay to identify small molecule agonists of H2AX - cell viability counter screen (AID 1224847; calls by dose curve; also: top concentration of the series differs between compounds; nearly all actives have a fitted effect of over 30% in size). A digest of the protocol:
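We seed wild-type CHO-K1 cells overnight, treat them for 3 hr at 37C with compounds in 15-concentration series, and quantify remaining viability by CellTiter-Glo luminescence.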

Assay [4] in a line: qHTS RealTime-Glo MT Cell Viability Assay in HepG2 cells - 24 hour (AID 1224867). Also: nearly all actives have a fitted effect of over 50% in size. A digest of the protocol:
(§1)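 HepG2 suspension premixed with RealTime-Glo reagents is plated at 600 cells per well and left 5 h at 37 C/5% CO2. Compounds in DMSO then go in, and bioluminescence reflecting viable cell number is recorded over 40 h.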

Assay [5] in a line: qHTS RealTime-Glo MT Cell Viability Assay in HEK293 cells - 32 hour (AID 1224868). Also: top concentration of the series differs between compounds; nearly all actives have a fitted effect of over 50% in size. A digest of the protocol: (§2)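 Reads taken at 0, 8, 16, 24, 32 and 40 h from the same wells. HEK293 cells (600/well) carried RealTime-Glo reagents from seeding, with compound added after a 5 h settle at 37 C.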
Assay [6] is described as follows: A CellTox Green Cytotoxicity Assay to monitor cytotoxicity in HEK293 cells - 0 hour (AID 1224869). Also: nearly all actives have a fitted effect of over 50% in size. A digest of the protocol:
(§3)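 Cytotoxicity was tracked continuously in HEK293 cells by a DNA-binding dye excluded from viable cells. Compounds were transferred in DMSO 5 h after seeding; fluorescence was recorded at intervals up to 40 h.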

A short description of assay [7]: qHTS RealTime-Glo MT Cell Viability Assay in HepG2 cells - 40 hour (AID 1224870). Also: nearly all actives have a fitted effect of over 50% in size. A digest of the protocol: (§4)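 Real-time viability: cells seeded at 600 per well together with NanoLuc and cell-permeant prosubstrate, compounds added after 5 h incubation. Luminescence tracked at 0, 8, 16, 24, 32 and 40 h of exposure.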
Assay [8] is described as follows: qHTS RealTime-Glo MT Cell Viability Assay in HEK293 cells - 16 hour (AID 1224872). In a few lines: as §2
Assay [9] can be described thus: qHTS RealTime-Glo MT Cell Viability Assay in HepG2 cells - 8 hour (AID 1224873). Also: nearly all actives have a fitted effect of over 55% in size. A digest of the protocol: as §4
Assay [10] in a line: qHTS RealTime-Glo MT Cell Viability Assay in HEK293 cells - 40 hour (AID 1224874). Also: nearly all actives have a fitted effect of over 50% in size. The conditions noted are these: RealTime-Glo luminescence; max response: active compounds read low. A digest of the protocol:
(§5)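 Nonlytic bioluminescent viability monitoring. HEK293 at 600 cells/well with reagent; 5 h settle; compound transfer by pintool; plates held at 37 C and read at set time points.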

A short description of assay [11]: A CellTox Green Cytotoxicity Assay to monitor cytotoxicity in HEK293 cells - 24 hour (AID 1224875). Also: series mostly up to about 77 µM; nearly all actives have a fitted effect of over 45% in size. In a few lines:
as §3

Assay [12] can be described thus: A CellTox Green Cytotoxicity Assay to monitor cytotoxicity in HepG2 cells - 16 hour (AID 1224876). Also: nearly all actives have a fitted effect of over 45% in size. A digest of the protocol: (§6)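 Real-time, homogeneous cytotoxicity readout: dead-cell DNA staining by CellTox Green in HepG2 monolayers, fluorescence measured at timed intervals up to 40 h of continuous compound exposure.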
Assay [13] can be described thus: qHTS RealTime-Glo MT Cell Viability Assay in HepG2 cells - 32 hour (AID 1224877). Also: nearly all actives have a fitted effect of over 55% in size. A digest of the protocol:
as §1

A short description of assay [14]: A CellTox Green Cytotoxicity Assay to monitor cytotoxicity in HepG2 cells - 24 hour (AID 1224878). Also: nearly all actives have a fitted effect of over 45% in size. Also: potency is read from the fitted curve at half-maximal effect. In a few lines: as §6
The nature of assay [15]: A CellTox Green Cytotoxicity Assay to monitor cytotoxicity in HepG2 cells - 40 hour (AID 1224879). Also: nearly all actives have a fitted effect of over 40% in size. Also: potency is read from the fitted curve at half-maximal effect. A digest of the protocol: as §6
Assay [16] can be described thus: qHTS RealTime-Glo MT Cell Viability Assay in HEK293 cells - 0 hour (AID 1224880). Also: top concentration of the series differs between compounds; nearly all actives have a fitted effect of over 45% in size. In a few lines:
as §5

A short description of assay [17]: A CellTox Green Cytotoxicity Assay to monitor cytotoxicity in HEK293 cells - 32 hour (AID 1224881). Also: nearly all actives have a fitted effect of over 40% in size. In a few lines: as §3
Assay [18] is described as follows: A CellTox Green Cytotoxicity Assay to monitor cytotoxicity in HEK293 cells - 40 hour (AID 1224871). Also: nearly all actives have a fitted effect of over 45% in size. In a few lines:
as §3

Unmarked numbers belong to inactive results. Inconclusive results are not listed. The source made the active and inactive calls. Unless noted, calls follow the shape of the dose curve; as a rule, active = well fitted curve in the direction sought with a large enough effect in the repeat runs; inconclusive = weak or mixed curves; inactive = no such curve, though single readings can be large; an effect the other way counts as inactive or inconclusive.
% is scaled to controls: 0 for no effect and ±100 for the full control effect.

For `c1ccc(CN2CCNCC2)cc1`, the Potency entry in [1], in [3], in assay [4], in assay [5], in [6] and in [7] was “inactive” in each case. Further, the Potency entry in assay [8], in assay [9], in assay [11], in assay [12], in assay [13] and in assay [14] was “inactive” in each case. Moreover, the Potency entry in assay [15], in assay [16] and in assay [17] was “inactive” in each case. Further, in assay [2], the outcome was inactive. Also, in [10], the max response was 3.29%.
Take `CN(N=O)c1ccc([N+](=O)[O-])cc1`: the Potency result in assay [1], in [3], in assay [4], in assay [5], in assay [6] and in assay [7] was “inactive” each time. Besides, the Potency entry in assay [18], in assay [8], in assay [9], in [11], in [12] and in assay [13] was “inactive” throughout. Moreover, the Potency entry in [17] is “inactive”. Also, the result in assay [2] was inactive. Further, in [10], the max response is -1.54%. Besides, the Potency in [14] and in assay [15] was 43.6 µM (active) in each case.
As to `c1ccoc1`, the Potency result in [1], in assay [3], in assay [4], in [5], in assay [6] and in assay [7] was “inactive” throughout. The Potency result in assay [18], in assay [8], in [9], in assay [11], in [12] and in assay [13] was “inactive” in each case. In addition, the Potency result in assay [14], in assay [15], in [16] and in [17] was “inactive” in each case. Moreover, the call in [2] was inactive. Also, the max response in assay [10] was -1.82%.
With `CCCCNP(N)(N)=S`, the Potency result in assay [1], in assay [3], in [4], in assay [5], in assay [6] and in [7] was “inactive” in each case. In addition, the Potency result in assay [8], in [9], in assay [11], in assay [12], in [13] and in [14] was “inactive” in each case. In addition, the Potency result in assay [15] and in assay [16] was “inactive” each time. In addition, the call in assay [2] was inactive. Further, the max response in assay [10] was 0.198%.
As for `NNC(=O)c1cccnc1`, the Potency entry in assay [1], in [3], in assay [4], in assay [5], in assay [6] and in [7] was “inactive” in each case. Also, the Potency result in assay [18], in assay [8], in assay [9], in [11], in [12] and in assay [13] was “inactive” in each case. The Potency result in [14], in [15], in assay [16] and in assay [17] was “inactive” in each case. Also, the result in [2] was inactive. Also, in assay [10], the max response is 12.4%.
`C=CC(=O)OC(C)(C)C`: the Potency result in [1], in [3], in [4], in [5], in assay [6] and in [7] was “inactive” each time. In addition, the Potency entry in [8], in [9], in [11], in assay [12], in assay [13] and in assay [14] was “inactive” in each case. Besides, the Potency result in [15], in assay [16] and in assay [17] was “inactive” in each case. Moreover, the outcome in assay [2] was inactive. Also, the max response in assay [10] was 13.5%.
As for `CC1(C)[C@H](C=C(Cl)Cl)[C@@H]1C(=O)O[C@@H](C#N)c1cccc(Oc2ccccc2)c1`, the Potency result in assay [1], in assay [3], in assay [4], in assay [5], in assay [6] and in assay [7] was “inactive” in each case. Besides, the Potency result in assay [18], in assay [8], in assay [9], in assay [11], in assay [12] and in [13] was “inactive” each time. For the same molecule, the Potency result in assay [14], in assay [15], in [16] and in assay [17] was “inactive” in each case. The molecule was classed as inactive in assay [2]. Besides, the max response in assay [10] was 0.601%.
With `C=COC(C)=O`, the Potency entry in assay [1], in assay [3], in assay [4], in assay [5], in assay [6] and in [7] was “inactive” throughout. Further, the Potency result in assay [18], in assay [8], in assay [9], in assay [11], in assay [12] and in [13] was “inactive” each time. For the same molecule, the Potency entry in assay [14], in [15], in assay [16] and in [17] was “inactive” throughout. In assay [2], the molecule was classed as inactive.

The values above are taken from PubChem BioAssay (Tox21).
